Unmarked numbers belong to inactive results. For some assays here: Entries with a potency or affinity are not part of this list. The source made the active and inactive calls. Unless noted, no rule for the calls is given here.

The nature of assay [1]: antimalarial activity against Dd2 strain (AID 2302;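 active = growth inhibition above 50% at the single 2 µM test dose, taken to imply half-maximal potency below 2 µM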;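 also: 0% = DMSO untreated growth and 100% = chloroquine plus artemisinin killed control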). The conditions noted are these: P. falciparum Dd2 in RBCs, LDH growth readout, 72 h; at 2 µM; stronger effect = higher value.
Assay [2] in a line: HepG2 cytotoxicity, primary screen, cytotoxicity control for P. falciparum antimalarial project, cell-based, ATP luminescence (AID 2303;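 active = inhibition above 50%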;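 also: 0% = DMSO wells and 100% = digitonin-killed cells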). To be noted: HepG2 viability, 24-48 h, at 10 µM, stronger effect = higher value.
The target in assay [3] is L-lactate dehydrogenase (Plasmodium falciparum (isolate CDC / Honduras)) (UniProt Q27743). The experiment in a line: PfLDH activity inhibition – cell lysate, 3D7 strain, counter-screen for P. falciparum growth inhibition project (AID 2304).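 Also: 0% = vehicle and 100% = reference inhibitor.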 The conditions noted are these: P. falciparum 3D7 crude extract, LDH APAD/NBT absorbance; at 2 µM; stronger effect = higher value. Background: The purpose of a counterscreen is to sort out artefacts and off-target activity.
Chain of L-lactate dehydrogenase (Plasmodium falciparum (isolate CDC / Honduras)) (Q27743 whole entry, looked up): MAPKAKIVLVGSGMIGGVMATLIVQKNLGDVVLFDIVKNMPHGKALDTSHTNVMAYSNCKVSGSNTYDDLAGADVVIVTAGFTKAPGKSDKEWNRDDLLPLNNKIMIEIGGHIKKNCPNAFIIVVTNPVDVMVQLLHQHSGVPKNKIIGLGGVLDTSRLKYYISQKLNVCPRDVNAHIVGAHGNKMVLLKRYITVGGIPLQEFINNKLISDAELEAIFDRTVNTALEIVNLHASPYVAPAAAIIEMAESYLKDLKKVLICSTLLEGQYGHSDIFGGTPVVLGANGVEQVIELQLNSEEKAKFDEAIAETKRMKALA

Assay [4] is described as follows: inhibition of 3D7 malaria parasite growth – strain 3D7 (AID 2306).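 Also: 0% = DMSO wells and 100% = chloroquine plus artemisinin control wells.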 The conditions noted are these: P. falciparum 3D7 erythrocytic growth, LDH absorbance, 72 h; at 2 µM; stronger effect = higher value.
The target in assay [5] is Calcium-dependent protein kinase 1 (Plasmodium falciparum (isolate 3D7)) (UniProt P62344). Kind of assay: PfCDPK1 kinase inhibitors, biochemical, TCAMS library (AID 1159585; cut-off not given, nearly all actives have IC50 up to about 0.98 µM;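 also: inhibitors leave more ATP so luminescence rises with inhibition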). To be noted: recombinant PfCDPK1, Kinase-Glo ATP depletion luminescence. On the technique in general: Kinase-Glo measures the ATP left after a reaction by luminescence.
Chain of Calcium-dependent protein kinase 1 (Plasmodium falciparum (isolate 3D7)) (P62344 whole entry, looked up): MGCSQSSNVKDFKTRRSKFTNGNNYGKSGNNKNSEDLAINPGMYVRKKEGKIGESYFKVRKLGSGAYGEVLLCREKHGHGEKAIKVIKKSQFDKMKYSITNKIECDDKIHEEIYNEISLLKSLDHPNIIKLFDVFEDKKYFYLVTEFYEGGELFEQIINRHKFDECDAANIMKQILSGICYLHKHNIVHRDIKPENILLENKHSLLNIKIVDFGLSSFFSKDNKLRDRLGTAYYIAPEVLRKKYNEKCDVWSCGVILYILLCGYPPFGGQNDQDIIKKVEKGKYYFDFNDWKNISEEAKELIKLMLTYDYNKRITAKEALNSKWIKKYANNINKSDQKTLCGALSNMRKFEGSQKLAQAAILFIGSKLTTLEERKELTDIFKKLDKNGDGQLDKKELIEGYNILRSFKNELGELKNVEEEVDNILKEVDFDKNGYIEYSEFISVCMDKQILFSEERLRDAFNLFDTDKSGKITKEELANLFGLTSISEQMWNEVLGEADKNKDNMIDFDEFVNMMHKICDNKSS
The target of assay [6] is Plasmodium falciparum protein kinase 6 (PK6, PF3D7_1337100) (UniProt Q8IDW1). The experiment in a line: PfPK6 kinase inhibitors, biochemical, TCAMS library (AID 1159586). To be noted: recombinant PfPK6, Kinase-Glo ATP depletion luminescence.
Chain of Plasmodium falciparum protein kinase 6 (PK6, PF3D7_1337100) (Q8IDW1 1-305): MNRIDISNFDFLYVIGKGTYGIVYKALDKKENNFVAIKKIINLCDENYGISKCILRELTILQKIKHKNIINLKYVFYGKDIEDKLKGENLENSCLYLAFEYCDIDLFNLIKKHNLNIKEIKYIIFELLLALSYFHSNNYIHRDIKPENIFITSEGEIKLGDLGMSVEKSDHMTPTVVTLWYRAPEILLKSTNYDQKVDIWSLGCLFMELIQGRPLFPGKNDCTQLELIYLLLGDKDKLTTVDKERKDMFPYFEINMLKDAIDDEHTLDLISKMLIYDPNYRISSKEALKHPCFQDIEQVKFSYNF
The target of assay [7] is Protein kinase 7 (PK7), Plasmodium falciparum 3D7 (PF3D7_0213400) (UniProt Q7YTF7). The experiment in a line: inhibition of Plasmodium PK7 catalytic activity – biochemical, TCAMS antimalarial set, Kinase-Glo luminescence (AID 1159587). The conditions noted are these: recombinant PfPK7, Kinase-Glo ATP depletion luminescence.
Chain of Protein kinase 7 (PK7), Plasmodium falciparum 3D7 (PF3D7_0213400) (Q7YTF7 1-343): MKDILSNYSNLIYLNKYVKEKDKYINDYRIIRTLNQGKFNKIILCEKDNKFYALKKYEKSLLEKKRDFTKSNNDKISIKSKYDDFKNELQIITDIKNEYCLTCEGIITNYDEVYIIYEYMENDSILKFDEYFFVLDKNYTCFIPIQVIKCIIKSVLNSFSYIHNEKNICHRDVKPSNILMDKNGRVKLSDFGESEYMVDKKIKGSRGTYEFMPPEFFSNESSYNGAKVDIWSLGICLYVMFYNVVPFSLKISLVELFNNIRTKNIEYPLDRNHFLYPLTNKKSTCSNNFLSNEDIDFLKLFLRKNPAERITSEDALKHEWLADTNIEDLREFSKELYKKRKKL
Assay [8] concerns the target Calcium-dependent protein kinase 4 (Plasmodium falciparum (isolate 3D7)) (UniProt Q8IBS5). The experiment in a line: PfCDPK4 kinase inhibitors, biochemical, TCAMS library (AID 1159588; cut-off not given, nearly all actives have IC50 up to about 0.91 µM). To be noted: recombinant PfCDPK4, Kinase-Glo ATP depletion luminescence.

Chain of Calcium-dependent protein kinase 4 (Plasmodium falciparum (isolate 3D7)) (Q8IBS5 whole entry, looked up): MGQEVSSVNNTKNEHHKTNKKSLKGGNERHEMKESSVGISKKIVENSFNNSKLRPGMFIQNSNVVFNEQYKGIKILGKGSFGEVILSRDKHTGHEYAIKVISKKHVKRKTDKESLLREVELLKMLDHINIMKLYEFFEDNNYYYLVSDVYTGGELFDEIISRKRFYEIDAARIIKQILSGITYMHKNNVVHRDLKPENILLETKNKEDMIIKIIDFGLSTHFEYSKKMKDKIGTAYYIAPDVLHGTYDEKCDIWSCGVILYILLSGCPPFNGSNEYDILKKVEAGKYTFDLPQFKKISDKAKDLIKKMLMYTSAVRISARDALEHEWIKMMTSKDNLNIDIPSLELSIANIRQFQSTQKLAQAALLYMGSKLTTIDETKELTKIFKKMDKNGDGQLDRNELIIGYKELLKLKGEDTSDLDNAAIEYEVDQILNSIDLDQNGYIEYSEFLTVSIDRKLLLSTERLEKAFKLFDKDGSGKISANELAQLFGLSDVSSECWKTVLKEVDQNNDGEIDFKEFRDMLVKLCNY

`O=C(Nc1ccc(Cn2ncc(N3CCCNCC3)c(Cl)c2=O)cc1)Nc1cccc(SC(F)(F)F)c1`: the growth inhibition in assay [1] was 33%; in assay [4] it was 92% (active). For the same compound, the inhibition in assay [2] was 12%; in assay [3] it was 4%. Moreover, the outcome in assay [5], in assay [6], in assay [7] and in assay [8] was inactive.

Regarding `COc1ccc(Nc2nc(NCc3cccnc3)cc(-c3ccc(OC)cc3)n2)cc1`, the values for the growth inhibition in assay [1] and in assay [4] were 16% and 89% (active), respectively. Also, the values for the inhibition in assay [2] and in assay [3] were -2% and 3%, respectively. Also, the result in assay [5], in assay [6], in assay [7] and in assay [8] was inactive.

For the compound `Nc1c2c(nc3ccc(NC(=O)Cc4ccccc4)cc13)CCCC2`, the values for the growth inhibition in assay [1] and in assay [4] were -2% and 101% (active), respectively. Also, the figures for the inhibition in assay [2] and in assay [3] were 9% and 6%, respectively. Also, the outcome in assay [5], in assay [6], in assay [7] and in assay [8] was inactive.

As to `CC(C)C[C@H](NC(=O)OC(C)(C)C)C(=O)Nc1ccc(Cc2ccc(NC(=O)[C@H](CC(C)C)NC(=O)OC(C)(C)C)cc2)cc1`, the growth inhibition in assay [1] was 88% (active); in assay [4] it was 94% (active). Further, the inhibition was -5% in assay [2] and 0% in assay [3]. Further, the outcome in assay [5], in assay [6], in assay [7] and in assay [8] was inactive.

For `CN(C)CC(O)C(O)(c1ccccc1)c1ccc(F)cc1` (configuration not stated), the growth inhibition in assay [1] is 10%; in assay [4], 93% (active). The inhibition in assay [2] was -10%; in assay [3] it was 4%. Moreover, the result in assay [5], in assay [6], in assay [7] and in assay [8] was inactive.

As for `Cc1cc(NC(=O)Nc2ccc(C#N)cc2)c2ccccc2n1`, the growth inhibition in assay [1] is 49%; in assay [4] it was 100% (active). Besides, the inhibition in assay [2] is 88% (active); in assay [3], -2%. Moreover, the result in assay [5], in assay [6], in assay [7] and in assay [8] was inactive.

On to `O=C(Nc1cccc(CN2CCCN(CC3CCCCC3)CC2)c1)c1ccc(Cl)c(Cl)c1`, for which the growth inhibition in assay [1] is 15%; in assay [4], 91% (active). Further, the inhibition in assay [2] is 39%; in assay [3], 7%. For the same compound, the outcome in assay [5], in assay [6], in assay [7] and in assay [8] was inactive.

Regarding `CCCC1N=C(N)N=C(N)N1c1cccc([N+](=O)[O-])c1` (configuration not stated), the results for the growth inhibition in assay [1] and in assay [4] were 1% and 96% (active), respectively. Further, the results for the inhibition in assay [2] and in assay [3] were -4% and 3%, respectively. Further, the result in assay [5], in assay [6], in assay [7] and in assay [8] was inactive.

`NC(=O)c1cnc2cc(-c3ccncc3)cc(Nc3ccc(NC(=O)C4CCCCC4)cc3)c2c1`: the growth inhibition in assay [1] was 99% (active); in assay [4] it was 98% (active). Besides, the values for the inhibition in assay [2] and in assay [3] were 58% (active) and 0%, respectively. Besides, the result in assay [5], in assay [6], in assay [7] and in assay [8] was inactive.

As to `C[C@H](NC(=O)[C@H](Cc1ccccc1)NC(=O)OC(C)(C)C)C(=O)N[C@@H](CC1CCCCC1)C(O)CN` (some centres not stated), the growth inhibition was 64% (active) in assay [1] and 96% (active) in assay [4]. Besides, the inhibition in assay [2] was -4%; in assay [3], -5%. The result in assay [5], in assay [6], in assay [7] and in assay [8] was inactive.

Turning to `O=C(Nc1cccc(F)c1)NC1CCN(CCCCCNC(=O)[C@@H]2C[C@H]2c2ccc(Cl)c(Cl)c2)CC1`, the growth inhibition is 12% in assay [1] and 101% (active) in assay [4]. The inhibition in assay [2] was 41%; in assay [3], 4%. Moreover, the result in assay [5], in assay [6], in assay [7] and in assay [8] was inactive.

With `COc1cc(CCCON2C(N)=NC(N)=NC2(C)C)cc(OC)c1OC`, the figures for the growth inhibition in assay [1] and in assay [4] were 94% (active) and 98% (active), respectively. In addition, the inhibition was 68% (active) in assay [2] and -2% in assay [3]. Also, the outcome in assay [5], in assay [6], in assay [7] and in assay [8] was inactive.

Regarding `CCNc1cc(C(=O)N[C@@H](Cc2ccccc2)[C@H](O)CNC2(Cc3cccc(Cl)c3)CCC2)cc(N2CCCCS2(=O)=O)c1`, the growth inhibition in assay [1] was 83% (active); in assay [4], 95% (active). The inhibition in assay [2] is 22%; in assay [3], 1%. Moreover, the result in assay [5], in assay [6], in assay [7] and in assay [8] was inactive.

As for `CC1(C)C(N(O)C(=O)Nc2ccc(Cl)c(Cl)c2)N(c2ccc(Cl)c(Cl)c2)C(=O)N1CCc1ccccc1` (configuration not stated), the growth inhibition in assay [1] is 93% (active); in assay [4] it was 91% (active). Besides, the inhibition in assay [2] was 10%; in assay [3], -1%. Moreover, the result in assay [5], in assay [6], in assay [7] and in assay [8] was inactive.

For the compound `O=C(/C=C/c1ccc(Cl)c(Cl)c1)NCCCCCN1CCC(NC(=O)Nc2ccc(OC(F)F)cc2)CC1`, the growth inhibition in assay [1] is 18%; in assay [4], 101% (active). Further, the inhibition in assay [2] is 33%; in assay [3], 6%. In addition, the result in assay [5], in assay [6], in assay [7] and in assay [8] was inactive.

In the case of `O=C(CCc1ccccc1)NC(c1ccc(Cl)cc1)c1ccc2cccnc2c1O` (configuration not stated), the growth inhibition in assay [1] was 49%; in assay [4], 95% (active). The figures for the inhibition in assay [2] and in assay [3] were 59% (active) and 2%, respectively. Besides, the result in assay [5], in assay [6], in assay [7] and in assay [8] was inactive.

In the case of `O=[N+]([O-])c1ccc2c(c1)c1ccccc1n2Cc1ccccc1O`, the growth inhibition is 84% (active) in assay [1] and 93% (active) in assay [4]. Further, the results for the inhibition in assay [2] and in assay [3] were -2% and 0%, respectively. The result in assay [5], in assay [6], in assay [7] and in assay [8] was inactive.

As to `CN1CCC(NCc2cccc(-c3ccc(S(=O)(=O)NCCc4ccccn4)c(F)c3)c2)CC1`, the values for the growth inhibition in assay [1] and in assay [4] were 26% and 98% (active), respectively. Moreover, the inhibition in assay [2] was 11%; in assay [3], 7%. In addition, the result in assay [5], in assay [6], in assay [7] and in assay [8] was inactive.

On to `Cc1sc(N2CCCCC2)nc1C(=O)Nc1ccc(F)cc1C(F)(F)F`, for which the growth inhibition was 35% in assay [1] and 86% (active) in assay [4]. Also, the results for the inhibition in assay [2] and in assay [3] were -18% and 2%, respectively. Also, the result in assay [5], in assay [6], in assay [7] and in assay [8] was inactive.

In general, inhibition refers to the drop in the measured response relative to a control, in per cent.

Values taken from PubChem BioAssay.
